RECQ1 inh: blocks DNA unwinding by human RECQ1; P46063; RECQ1 DNA unwinding, red fluorescence kinetic read; Potency, µM (series often up to 57.3 µM), inactives show top-dose activity, negative = inhibition, most hits filed as inhibitors; 240,000 compounds, 0.54% hits;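 also: plate controls were vehicle for no effect and no enzyme for full effect; nearly all actives have a fitted effect of over 30% in size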
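50 nM RECQ1T1 preincubated 15 min with compound in Tris pH 8.0 buffer with MgCl2, DTT, Tween-20 and 2.5 ug/ml poly(dI-dC); started with 200 nM TAMRA/BHQ-2 forked duplex and 2 mM ATP. Unwinding read as fluorescence (525/598 nm), two reads 2 h apart.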
BLM inh: Bloom syndrome helicase (human) inhibition; P54132; 350,000 compounds, 0.2% hits; AID 2528; recombinant BLM DNA unwinding, fluorescence dequenching; Potency, µM (doses to about 56.1 µM), for the others: top-dose activity change, negative = inhibition, actives largely listed as inhibitors;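 also: plate controls were vehicle for no effect and no enzyme for full effect; nearly all actives have a fitted effect of over 35% in size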
APEX1 inh: blocks human APE1 abasic DNA cleavage. P27695. recombinant APE1, TAMRA/BHQ-2 abasic DNA cleavage fluorescence. Potency, µM (titrated, usually from 65.8 µM), for the others: top-dose activity change, negative = inhibition, usual class: inhibitors. 350,000 compounds, 0.35% hits. AID 2517;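 also: plate controls were vehicle for no effect and reference inhibitor for full effect; nearly all actives have a fitted effect of over 55% in size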
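Quantitative HTS: incision of a TAMRA/BHQ-2 double-stranded substrate bearing a tetrahydrofuran abasic site by 0.75 nM APE1 raises fluorescence. Substrate 50 nM final, added after 15 min compound preincubation at room temperature; progress as third-minus-first kinetic read difference.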
L3MBTL1 inh: inhibitors of human L3MBTL1; Potency, µM (doses to about 57.1 µM), for inactives: at the top dose activity, negative = inhibition, most hits filed as inhibitors; 230,000 compounds, 0.66% hits; AlphaScreen L3MBTL1–H3K9me1 peptide binding; Q9Y468; also: nearly all actives have a fitted effect of over 60% in size
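AlphaScreen proximity signal between nickel-chelate acceptor and streptavidin donor beads (final 10 ug/mL) reports binding of 50 nM L3MBTL1 to 75 nM biotin-H3 K9me1 peptide; complex incubated with compounds 30 min at room temperature; cefsulodin titration as control.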
WRN inhibitor: inhibitors of human WRN helicase; 360,000 compounds, 0.46% hits; WRN helicase unwinding, fluorescent forked duplex, kinetic; Potency, µM (top dose mostly 114 µM), for inactives: at the highest dose activity change, negative = inhibition, usual class: inhibitors; also: nearly all actives have a fitted effect of over 55% in size
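Screening of the MLSMR collection measured strand separation of a quenched forked DNA duplex (100 nM) by 20 nM WRN with 2 mM ATP, all final. Compounds were preincubated with enzyme 15 min at room temperature.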
FEN1 inh: blocks human flap endonuclease 1 | P39748 | Recombinant FEN1 flap cleavage, fluorescence, 15 min | Potency, µM (series often up to 114 µM), for inactives: at the highest dose activity change, negative = inhibition, most hits filed as inhibitors | 390,000 compounds, 0.35% hits | AID 588795; also: nearly all actives have a fitted effect of over 65% in size
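Concentration–response screening of FEN1 (10 nM): 15 min compound preincubation at room temperature, reaction started with 50 nM substrate and read at 0 and 15 min. Corrected, normalized data were fitted by a four-parameter Hill equation.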
* marks the source's active call; other numbers are inactive results; [ ] = remark or other dose. A selection: hits, their analogues and other compounds. The true share with any hit is near 1%. Calls follow the shape of the dose curve; as a rule, active = well fitted curve in the direction sought with a large enough effect; inconclusive = small, poorly fitted or top-dose-only effect, or another doubt; inactive = no such curve, though single readings can be large; an effect the other way counts as inactive or inconclusive. Unless noted, % is scaled to controls: 0 for no effect and ±100 for the full control effect; potency is read from the fitted curve at half-maximal effect.

How did Cc1ccc(/C=C2\S/C(=N/S(=O)(=O)c3cccs3)NC2=O)cc1 do in these assays?
RECQ1 inh: 3.4%; BLM inh: -10.1%; APEX1 inh: 0.3%; L3MBTL1 inh: -7.3%; WRN inhibitor: 50.1µM*; FEN1 inh: inconclusive

What do the screens show for `CC[C@H]1OC(=O)[C@H](C)C(=O)[C@H](C)[C@@H](O[C@@H]2O[C@H](C)C[C@H](N(C)C)[C@H]2O)[C@](C)(OC)C[C@@H](C)C(=O)[C@H](C)[C@H]2N(CCCCn3cnc(-c4cccnc4)c3)C(=O)O[C@]12C`?
APEX1 inh: -3.9%

How did CC1(C)Cc2c(sc3c2c(=N)n(Cc2ccco2)c(=O)n3Cc2ccccc2)CO1 do in these assays?
RECQ1 inh: -4.9%; BLM inh: -12.0%; APEX1 inh: -9.1%; WRN inhibitor: 1.8%; FEN1 inh: -13.7%

Results for Cc1ccc2c(c1C)NC(C(=O)O)C1CC=CC21 (stereo not given) ?
RECQ1 inh: 5.01µM*; BLM inh: 17.8µM*; APEX1 inh: inconclusive; L3MBTL1 inh: 5.01µM*; WRN inhibitor: 39.8µM*; FEN1 inh: 56.2µM*

Results for COc1ccc(/C=C2\SC(=S)N(CC3CCCO3)C2=O)cc1 (stereo not given) ?
RECQ1 inh: -16.2%; BLM inh: -12.1%; APEX1 inh: 3.2%; L3MBTL1 inh: -3.3%; WRN inhibitor: -24.5%; FEN1 inh: 9.7%

How did O=C(c1ccccc1)N1CCCc2ccccc21 do in these assays?
RECQ1 inh: 1.7%; BLM inh: -4.0%; APEX1 inh: -1.3%; L3MBTL1 inh: -2.7%; WRN inhibitor: -6.4%; FEN1 inh: 3.4%

What do the screens show for `Cc1cc(C)c2c(c1)C1C=CCC1C(C(=O)O)N2` (stereo not given)?
FEN1 inh: 22.4µM*

Results for Cc1ccc(S(=O)(=O)C[C@@H]2OC[C@H](CO)N2S(=O)(=O)c2ccc(C)cc2)cc1 ?
WRN inhibitor: -0.5%

Results for O=c1c2ccccc2sn1-c1ccccc1 ?
RECQ1 inh: -4.6%; BLM inh: -0.6%; APEX1 inh: -4.8%; WRN inhibitor: 50.1µM*; FEN1 inh: inconclusive

Results for COc1ccc2ccccc2c1/C=N/N1C(=O)CSC1=S ?
RECQ1 inh: 28.2µM*; BLM inh: -12.7%; APEX1 inh: -6.4%; L3MBTL1 inh: inconclusive; WRN inhibitor: inconclusive; FEN1 inh: -5.4%

How did Nc1ccc(N)c(Cl)c1 do in these assays?
RECQ1 inh: 22.4µM*; APEX1 inh: inconclusive

How did CCN(Cc1cccc(S(=O)(=O)O)c1)c1ccc(C(=C2C=CC(=[N+](CC)Cc3cccc(S(=O)(=O)O)c3)C=C2)c2ccccc2S(=O)(=O)[O-])cc1 do in these assays?
FEN1 inh: 31.6µM*

How did CC(C)C[C@H]1CNC(=O)C(=O)N1C[C@H]1CCCN1C[C@H](CC(C)C)N1C[C@H](Cc2ccccc2)N(CCc2ccccc2)C(=O)C1=O do in these assays?
WRN inhibitor: 0.3%

Results for COC(=O)C1=C(C)NC(C)=C(C(=O)NCCCN2CCC(c3ccccc3)(c3ccccc3)CC2)C1c1ccc([N+](=O)[O-])cc1 (stereo not given) ?
RECQ1 inh: 1.8%; BLM inh: -7.8%; APEX1 inh: -4.7%

What do the screens show for `Cn1cnc([N+](=O)[O-])c1S(=O)(=O)Oc1ccc(Cl)cc1`?
WRN inhibitor: 35.5µM*; FEN1 inh: -11.1%

Screening data from PubChem BioAssay.
